About 2,100 (3.2%) of roughly 65,000 compounds showed an effect of 50% or more. The median lay at about -52%. This is one part of a sample in which strong results are shown more often than they occur.

In this test the test system is Plasmodium falciparum. Put plainly: Screen against P. falciparum Asexual Blood Stage (ABS), at 5uM. As to conditions: tested at 5 uM. Format: functional, Dd2.
`Cc1c(C)n(Cc2ccncc2)c2nc3c(c(N)c12)CCCC3`: the INHIBITION is -12.1%.

Turning to `Cc1noc(CNC(=O)CN(C)c2nc3c(C)ccc(C)c3s2)n1`, the INHIBITION is given as -71.5%.

On to `Cc1cc(C[C@@H]2CCC[C@H]2NCc2cc(F)ccc2F)on1`, for which the INHIBITION is reported as 20.7%.

With `COCC(=O)N1CCC2(CC1)COc1ccccc1S(=O)(=O)N(C)C2`, the INHIBITION was determined as -129%.

Take `CN(C)C(=O)N1CCC(C2C(=O)Nc3ccccc32)CC1` (centres undefined): the INHIBITION came out at 60%.

With `CCNC(=O)O[C@H]1COCCN(c2nc3ccccc3s2)C1`, the INHIBITION is listed as 54.8%.

As for `CCNC(=O)[C@@H]1C[C@H](N)CN1Cc1ccc(-c2ccccc2C#N)o1`, the INHIBITION is given as -5.25%.

Take `COc1ccc(CC2CN(C3CCSCC3)CCO2)cc1` (centres undefined): the INHIBITION is -96.7%.

As for `C1CCC(NCCN2CCOCC2)C1`, the INHIBITION is given as -99.9%.

With `CC(=O)N1CCN(C[C@H]2CC[C@@H](Cc3ccc4ncccc4c3)O2)CC1`, the INHIBITION was -16.4%.

For `CCOCC(=O)N1C[C@@H]2COC[C@]2(c2nc(C)no2)C1`, the INHIBITION was -63.5%.

Take `CN(C)c1ccc(C(=O)N2CCCC(n3cccn3)C2)cn1` (centres undefined): the INHIBITION was -240%.

Take `Cc1nc(C)n(CC2CCCN2Cc2nc(C)c3ccccc3n2)n1` (centres undefined): the INHIBITION is recorded as 55%.

Turning to `CC(C)CC(NCc1cccs1)c1ccccn1` (centres undefined), the INHIBITION is recorded as -21.4%.

In the case of `CN1CCN(C(=O)CCn2nnc3ccccc32)CC(C(N)=O)C1` (centres undefined), the INHIBITION is -71.9%.

`COc1cccc2c1OCC(C(=O)NCc1ncc3c(n1)CCC3)C2` (centres undefined): the INHIBITION is on record as -33%.

As to `NCCc1nc(N[C@@H](CO)c2ccccc2)c2ccccc2n1`, the INHIBITION is recorded as -39.4%.

As for `CN(C)C(CNS(=O)(=O)c1ccc(F)cc1F)c1cccn1C` (centres undefined), the INHIBITION was 31.8%.

Consider `CCN1CC2(CNCCN(C(=O)Nc3ccccc3)C2)CC1=O` (centres undefined), for which the INHIBITION is 53.7%.

Regarding `Cc1ccsc1CN(c1nc(CCN)nc2ccccc12)C1CC1`, the INHIBITION was determined as 51.4%.

`Cc1cc(C)c2cc(CNCc3ccc(C)o3)c3nn(C)c(=O)n3c2c1`: the INHIBITION is given as 63.9%.

On to `N#Cc1cccc(CN2C(=O)C3(CCNCC3)Nc3ccccc32)c1`, for which the INHIBITION turned out to be 67.9%.

As to `Cc1ccc(NC2CCN(C(=O)COCC3CC3)CC2)nn1`, the INHIBITION is reported as -61.2%.

As to `CN1CCCC(c2nccnc2-c2cccc(C(F)(F)F)c2)C1` (centres undefined), the INHIBITION came to 68.7%.

For the compound `Cc1cccc(CN2CCC3(CC(C(=O)NCC(C)C)=NO3)C2)c1` (centres undefined), the INHIBITION is listed as -93.1%.

Take `COc1ccc(NCC2(O)CCNCC2)cc1OC`: the INHIBITION is given as -115%.

Regarding `Cc1ccnc(NCc2cn3nc(C)sc3n2)n1`, the INHIBITION is reported as -114%.

`COCCN1CCc2cc(C(=O)NC(C)C)c(NCC3CC3)nc2CC1`: the INHIBITION was 33.6%.

On to `Cc1nn(C)c(C)c1C1CCCN1Cc1nc2ccccc2n1C` (centres undefined), for which the INHIBITION is given as 1.9%.

For the compound `Cc1csc(N2CCCN(C(=O)C3(C#N)CCCCC3)CC2)n1`, the INHIBITION is listed as -43.4%.

As to `CC(C)N1CCC(N2CCC(C(=O)N(C)C)CC2)CC1`, the INHIBITION is given as -45.6%.

For `COc1ccc2c(c1)OCC(CNc1cc(N)nc(SC)n1)C2` (centres undefined), the INHIBITION was -50.7%.

Turning to `CC(=O)N1CCC(NCc2cccnc2N(C)Cc2ccccc2)CC1`, the INHIBITION is recorded as -57.8%.

Take `O=C(c1cn[nH]c1)N1CCC2(CCCN(Cc3ccc(F)c(F)c3)C2)C1` (centres undefined): the INHIBITION is recorded as -25.8%.

In the case of `CCC(Nc1nc(CCN)nc2ccccc12)c1cc(C)ccn1` (centres undefined), the INHIBITION is -22%.

`COc1cc(NC(=O)N2CCCC2c2nncn2C)ccc1Br` (centres undefined): the INHIBITION is -53.7%.

As for `CN(Cc1ccccc1)C(=O)CSc1ccc2c(c1)OCCO2`, the INHIBITION was -122%.

Turning to `CC(C1CCN(Cc2ccc(OC(F)F)cc2)CC1)N1CCOCC1` (centres undefined), the INHIBITION turned out to be -26.3%.

In the case of `COC(=O)N1CCCCC1C(=O)N1CCN(c2cccnc2)CC1` (centres undefined), the INHIBITION was determined as -87.5%.

As to `O=C(NCc1ccco1)[C@H]1CC[C@@H]2[C@@H](CCN2Cc2nccs2)O1`, the INHIBITION is listed as -11.2%.

Consider `CN1[C@@H](C(=O)NCC2CC2)C[C@@H]2CN(Cc3ccoc3)C[C@@H]21`, for which the INHIBITION came to 30.4%.

Consider `COc1ccc2c(ccn2CC(=O)NC[C@@H]2CCCN3CCCC[C@H]23)c1`, for which the INHIBITION is given as -57.3%.

For the compound `CN1CCCC1CNC(=O)CCCOCc1ccccc1` (centres undefined), the INHIBITION was -46.6%.

As to `O=C(Nc1nccs1)NC1CCN(Cc2ccccn2)CC1`, the INHIBITION was 63.7%.

Take `CC(=O)Nc1ccc(-n2cncn2)c(F)c1`: the INHIBITION amounted to 47.2%.

For `O=C(c1cccs1)N1C[C@H]2CCC[C@@]2(COCC2CCOCC2)C1`, the INHIBITION is listed as -18.1%.

Take `Cc1cc(=O)n(CC(=O)NC(C)C)c(Nc2ccc(F)c(C)c2)n1`: the INHIBITION was -47.4%.

In the case of `Cn1cc(CNCC(c2ccc(Cl)cc2)n2cccn2)cn1` (centres undefined), the INHIBITION is given as 18.1%.

As for `Cn1nc(COc2cccnc2)c2c1CCN(c1cnccn1)C2`, the INHIBITION is given as -72.3%.

`Cc1ncc(CN(C)CC(O)c2cccc(C(F)(F)F)c2)s1` (centres undefined): the INHIBITION was determined as 54.7%.

With `O=C(c1c[nH]nn1)N1CCCC1C1CCCCC1` (centres undefined), the INHIBITION stood at 51%.

Turning to `Cc1cc(NCCN2CCNC2=O)nc2cc3c(cc12)CCC3`, the INHIBITION is listed as -14.4%.

Take `COCC(=O)N1CCCC(COc2ccccc2C)C1` (centres undefined): the INHIBITION is listed as -71%.

For `N#Cc1cccc(OCCN2CCCC2C(=O)NCC(F)(F)F)c1` (centres undefined), the INHIBITION was determined as 1.9%.

Consider `CCCNC(c1cccnc1)c1ccc(F)c(C)c1` (centres undefined), for which the INHIBITION is 57.9%.

Regarding `Cc1cc(C)n(CC(C)NC(=O)C2(c3ccc(F)cc3)CC2)n1` (centres undefined), the INHIBITION is on record as -44.3%.

Regarding `COc1ccc(-c2ccnc(N)c2)c(OC)c1`, the INHIBITION is on record as -90.3%.

`CCc1cc(C(F)(F)F)n2nc(C3CCCN3C(=O)COC)cc2n1` (centres undefined): the INHIBITION is given as -17.9%.

Take `CSCc1ccc(CNC2CCCN(c3ccc(C)nn3)C2)o1` (centres undefined): the INHIBITION is recorded as -38.5%.

For the compound `N[C@H]1CN(Cc2cnc(N3CCCC3)nc2)C[C@@H]1C1CC1`, the INHIBITION is -9%.

In the case of `O=C(NCCO)NCC(c1ccccc1)N1CCc2sccc2C1` (centres undefined), the INHIBITION was -6.62%.

Turning to `CCCn1cc(-c2cc(-c3cc(CC)n[nH]3)c(C#N)c(N)n2)c(C)n1`, the INHIBITION is reported as -20.1%.

On to `COCc1ccccc1CNc1nnc(C)c(C)c1C#N`, for which the INHIBITION is on record as -155%.

Consider `COc1ccnc(N(C)Cc2csc(C)n2)n1`, for which the INHIBITION is reported as -49.6%.

Regarding `O=C(c1cccc2ncccc12)N1CCCC(n2ccnc2)C1` (centres undefined), the INHIBITION is -2.7%.

Take `N#Cc1ccc(CNC2CCN(CCc3ccncc3)CC2)cc1`: the INHIBITION was found to be 56.7%.

`Cc1cnn(C2CN(Cc3nnc(-c4ccccc4Cl)o3)C2)c1`: the INHIBITION was determined as 11.9%.

For `CCc1c(-c2ccccc2)nc2c(c(C)c(C)n2CCN(C)C)c1N`, the INHIBITION worked out at 67.6%.

Take `Cc1nn(C)c(N2CCOCC2)c1CNCc1ccc(Cl)s1`: the INHIBITION came to 53%.

(Values after ChEMBL document CHEMBL4513216, “Probing the Open Global Health Chemical Diversity Library for Multistage-Active Starting Points for Next-Generation Antimalarials” (ACS Infect Dis, 2020).)
